This is an account of results in PubChem BioAssay (NCI).

Molecules are shown by their SMILES. The panel holds about 83,000 compounds, 20% with a hit somewhere; the sample as a whole holds those more often.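 A percent growth of 40 corresponds to 60% growth inhibition; 0 means no net growth; -100 means all cells died. Active threshold: below 10.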 Values without a mark were called inactive.

The subject of the first assay is SK-MEL-28 melanoma. The assay can be described thus: NCI-60 one-dose screen, 48 h (100 = growth as untreated, 0 = no growth, -100 = all killed). The following applies: 10 µM unless noted.
For `CCC(/C=C\C(C)=O)CC`, the growth is 101%.

For the compound `CCOC(=O)CO`, the growth was 114%.

Turning to `Cc1cc(=O)n(Nc2ccccc2)c(O)c1C#N`, the growth was 111%.

Regarding `CN(C)c1ccc(O)c2c1CC1CC3C(N(C)C)C(=O)C(C(N)=O)=C(O)C3(O)C(=O)C1=C2O` (centres undefined), the growth is 47.4%.

With `COc1ccc2c(Cl)cc(NC(=O)Nc3c(C)cccc3C)nc2c1`, the growth is 97%.

Consider `CC(=O)c1cccs1`, for which the growth was 98.1%.

Regarding `O=Cc1ccc(F)cc1`, the growth was 102%.

Consider `O=C(O)c1ccc([N+](=O)[O-])cc1S(=O)(=O)O`, for which the growth is 103%.

Regarding `C=CCC(OC(C)=O)c1ccc(C(C)C)cc1` (centres undefined), the growth was 120%.

As to `CCOc1ccc(C(=O)NCC(C)C)cc1`, the growth is 106%.

On to `Cc1ccc(NC(=O)c2ccccc2Cl)cc1`, for which the growth was 108%.

As for `Cc1cc(NC(=O)c2ccccc2)c(Cl)cc1N`, the growth was 124%.

For `CCCCNC(=O)c1ccc(OCC)cc1`, the growth is 101%.

`CC(=O)c1cccc(N(C)S(=O)(=O)c2ccc(C)cc2)c1`: the growth was 93.6%.

`CC(=O)c1cc(O)ccc1O`: the growth is 109%.

Turning to `Cc1nc(O)cc(=O)[nH]1`, the growth is 110%.

In the case of `CCOc1ccccc1NC(=O)CCl`, the growth is 87%.

`Cc1ccc(S(=O)(=O)CCCl)cc1`: the growth was 115%.

Take `CC(CCC#N)(CCC#N)C(=O)c1ccccc1`: the growth is 119%.

Consider `Cc1cc(CO)c(O)c(CO)c1`, for which the growth is 108%.

Regarding `O=Cc1ccc(Cl)c(Cl)c1`, the growth was 107%.

As to `CCN(C(C)=O)c1ccc([N+](=O)[O-])cc1`, the growth is 106%.

For the compound `Nc1cccc2cccc(O)c12`, the growth is 111%.

For `Cc1cccc2ccccc12`, the growth is 98.2%.

Take `NC(=O)OCCO`: the growth is 113%.

Consider `CCOC(=O)C(CCC#N)(CCC#N)C(=O)OCC`, for which the growth is 107%.

Consider `N#CCCN1C(=O)CCC1C(=O)O` (centres undefined), for which the growth was 124%.

With `COC(=O)c1cccc([N+](=O)[O-])c1`, the growth was 102%.

As to `O=C(CC(CC(=O)c1ccccc1)c1ccccn1)c1ccccc1`, the growth was 110%.

In the case of `CC(=O)c1cccc(NS(=O)(=O)c2ccc(C)cc2)c1`, the growth was 78.5%.

For `C=COC(=O)C(C)(C)C`, the growth is 108%.

As for `CSc1nc2[nH]ncc2c(=O)[nH]1`, the growth is 106%.

Turning to `CC(=O)c1ccc(C)cc1`, the growth was 104%.

Consider `O=c1[nH]c(=O)c2cc(Cl)cc(Cl)c2[nH]1`, for which the growth was 124%.

With `O=[N+]([O-])c1c(Cl)ncnc1Cl`, the growth was 105%.

For the compound `O=C1NCC2CCCC1C2` (centres undefined), the growth is 110%.

In the case of `OC(CBr)CCBr` (centres undefined), the growth is 107%.

Another assay has as its system SK-MEL-2 melanoma. The assay is described as above. The following applies: 10 µM unless noted.
Take `CCC(/C=C\C(C)=O)CC`: the growth was 112%.

Regarding `Cc1cc(=O)n(Nc2ccccc2)c(O)c1C#N`, the growth was 96.4%.

`CN(C)c1ccc(O)c2c1CC1CC3C(N(C)C)C(=O)C(C(N)=O)=C(O)C3(O)C(=O)C1=C2O` (centres undefined): the growth was 17.6%.

`COc1ccc2c(Cl)cc(NC(=O)Nc3c(C)cccc3C)nc2c1`: the growth is 106%.

On to `CC(=O)c1cccs1`, for which the growth is 112%.

`O=Cc1ccc(F)cc1`: the growth was 129%.

As for `O=C(O)c1ccc([N+](=O)[O-])cc1S(=O)(=O)O`, the growth is 95.9%.

`CC(=O)c1cccc(N(C)S(=O)(=O)c2ccc(C)cc2)c1`: the growth was 94.2%.

For the compound `CCN(C(C)=O)c1ccc([N+](=O)[O-])cc1`, the growth was 107%.

Regarding `Cc1cccc2ccccc12`, the growth is 106%.

Regarding `NC(=O)OCCO`, the growth was 100%.

`CCOC(=O)C(CCC#N)(CCC#N)C(=O)OCC`: the growth was 112%.

For `COC(=O)c1cccc([N+](=O)[O-])c1`, the growth is 94.1%.

Turning to `O=C(CC(CC(=O)c1ccccc1)c1ccccn1)c1ccccc1`, the growth was 106%.

Turning to `CC(=O)c1cccc(NS(=O)(=O)c2ccc(C)cc2)c1`, the growth is 77.9%.

Take `C=COC(=O)C(C)(C)C`: the growth is 94.7%.

As to `CSc1nc2[nH]ncc2c(=O)[nH]1`, the growth is 111%.

For the compound `O=[N+]([O-])c1c(Cl)ncnc1Cl`, the growth was 110%.

`OC(CBr)CCBr` (centres undefined): the growth is 124%.

For another assay, the system named is EKVX NSCLC. The assay is described as above. The following applies: 10 µM unless noted.
`CCOC(=O)CO`: the growth is 95.6%.

Consider `C=CCC(OC(C)=O)c1ccc(C(C)C)cc1` (centres undefined), for which the growth was 113%.

Take `CCOc1ccc(C(=O)NCC(C)C)cc1`: the growth was 106%.

On to `Cc1ccc(NC(=O)c2ccccc2Cl)cc1`, for which the growth was 105%.

Take `Cc1cc(NC(=O)c2ccccc2)c(Cl)cc1N`: the growth is 107%.

Take `CCCCNC(=O)c1ccc(OCC)cc1`: the growth was 103%.

As for `CC(=O)c1cc(O)ccc1O`, the growth was 112%.

For `Cc1nc(O)cc(=O)[nH]1`, the growth is 108%.

In the case of `CCOc1ccccc1NC(=O)CCl`, the growth is 111%.

Take `Cc1ccc(S(=O)(=O)CCCl)cc1`: the growth is 97.6%.

For the compound `CC(CCC#N)(CCC#N)C(=O)c1ccccc1`, the growth is 115%.

For the compound `Cc1cc(CO)c(O)c(CO)c1`, the growth is 106%.

As for `O=Cc1ccc(Cl)c(Cl)c1`, the growth was 109%.

With `Nc1cccc2cccc(O)c12`, the growth was 94.6%.

In the case of `N#CCCN1C(=O)CCC1C(=O)O` (centres undefined), the growth was 112%.

As for `CC(=O)c1ccc(C)cc1`, the growth was 98.5%.

For the compound `O=c1[nH]c(=O)c2cc(Cl)cc(Cl)c2[nH]1`, the growth was 92.7%.

For `O=C1NCC2CCCC1C2` (centres undefined), the growth is 118%.
